Sequences and labels used below:
T1: UNK ZnF1-6 (called full-length) (human, UniProt Q9C0B0 30-357)
T1 sequence: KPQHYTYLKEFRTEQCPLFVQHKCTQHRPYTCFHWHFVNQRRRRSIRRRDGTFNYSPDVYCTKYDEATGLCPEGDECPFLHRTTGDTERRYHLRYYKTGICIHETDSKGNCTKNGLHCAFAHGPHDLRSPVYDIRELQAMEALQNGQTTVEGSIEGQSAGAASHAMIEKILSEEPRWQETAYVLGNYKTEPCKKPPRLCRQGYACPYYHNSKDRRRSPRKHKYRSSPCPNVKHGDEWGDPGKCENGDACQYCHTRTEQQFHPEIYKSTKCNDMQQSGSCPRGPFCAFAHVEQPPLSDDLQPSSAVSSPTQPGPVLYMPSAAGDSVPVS

B1: chrX:101412715:101412817:+|CDS|ENSG00000126945|unk|total|mutant (ssRNA)
RNA: GGGAGUUCUACAGUCCGACGAUCGGGUAUGGAGGCUAUGAUGACUAUGGUGGCUAUAAUGAUGGAUAUGGCUUUGGGUCUGACCGAUUUGGAAGAGACCUCAAUUACUGUUUUUCAGGAAUGUCUGAUCACCGAUACGGAGAUCAACAGAGGAUUGAGCAUCA
B2: chr7:100033925:100034026:+|CDS|ENSG00000106261|msi1|total|mutant (ssRNA)
RNA: GGGAGUUCUACAGUCCGACGAUCCAGAGCUCGGACCUCACCAAGCAUCAGAGAAUUCACACGGGGGAGAAACCCUAUGAAUGCCGUGAAUGUGGAAAAGCUUUCAACCGAAACUCAUACCUGAUUUUGCAUCGGAGAAUUCACCAACAGAGGAUUGAGCAUCA
B3: chr12:123761472:123761573:+|3pUTR|ENSG00000185344|unk|total|mutant (ssRNA)
RNA: GGGAGUUCUACAGUCCGACGAUCAAUAAGGCAGUUUGAACGAACAGUCUUCCCACAGUCAGGCCAUUUUUGCUGAUUUGGUUCCGAAUUUUCAGAAAUACUCCGUACACUCCACCUGUUCUUUGAUGGGAAUAUCUAAGAAGGCAACAGAGGAUUGAGCAUCA
B4: chr20:2117184:2117286:+|CDS|ENSG00000125834|unk|FALSE|unique (ssRNA)
RNA: GGGAGUUCUACAGUCCGACGAUCGCUCCUGGGGACCUACAUUAAACAGGGGACUGAGAUCGUCCCUGUUGGUGAGGCGCUGCUAGAAAACCCAAAGAUGGAGUUGCACAUCCCCCAAAAACGCAGGACUUCCAUGUCUGAGGGCAACAGAGGAUUGAGCAUCA
B5: chr6:106663037:106663138:+|CDS|ENSG00000130348|msi1|FALSE|unique (ssRNA)
RNA: GGGAGUUCUACAGUCCGACGAUCAGCACAGAAAGUGAGACGCCUCAUUGCUAAUGACUUUGUAAAUGCUUUUAACUCUGGAGUAGAUGUCUUGCUAACUCCCACCACCUUGAGUGAGGCAGUACCAUACUUGGAGUUCAUCAACAACAGAGGAUUGAGCAUCA
B6: ENSG00000070961:be:win_1|CDS|ENSG00000070961|bound_else_gene|NA|bound_elsewhere_windowed (ssRNA)
RNA: GGGAGUUCUACAGUCCGACGAUCAUGGGCGACAUGGCAAACAACUCAGUUGCUUACAGUGGUGUGAAAAACUCUUUGAAGGAAGCUAAUCAUGAUGGAGACUUUGGAAUUACGCUCGCAGAGCUGCGGGCUCUCAUGGAGCUCCAACAGAGGAUUGAGCAUCA
B7: chr3:185917260:185917361:-|3pUTR|ENSG00000136527|msi1|FALSE|unique (ssRNA)
RNA: GGGAGUUCUACAGUCCGACGAUCUGGCAAAAAGCAACAAUAAACAGUUUGAUUUUUACUUUUCUUUCUAACAUAUCAAUGCUUAGCAGAACUAUUCAGAUUGUCAGUAGUAAAUUUAAAGACAAAUGCCCGUUUUCCUCCAGUCAACAGAGGAUUGAGCAUCA
B8: chr8:17299120:17299221:-|3pUTR|ENSG00000003987|unk|total|mutant (ssRNA)
RNA: GGGAGUUCUACAGUCCGACGAUCUCCUCAUUAUUUAAAAAUGCUAAACCUUGUAUCUCACUUUUUCUCUAACACUGAUUUAACCGCUAACGAGGCCGAAGCAACAUUCAUUCUCCUGGUCUUACAUAUGAAUUUAAGUAUCAGCAACAGAGGAUUGAGCAUCA
B9: chr12:21491601:21491717:-|CDS|ENSG00000004700|unk|FALSE|unique (ssRNA)
RNA: GGGAGUUCUACAGUCCGACGAUCGCUGCCUCCCAUAGCUCUAACUGAGGAACUGGAUUCUAUAACCAGUGAGCUACAUGCAGUAGAAAUUCAAAUUCAAGAACUUACGGAAAGGCAACAAGAGCUUAUUCAGAAAAAAAAAGUCAACAGAGGAUUGAGCAUCA
B10: chr9:130903550:130903651:-|3pUTR|ENSG00000130720|msi1|total|mutant (ssRNA)
RNA: GGGAGUUCUACAGUCCGACGAUCAAAUACCCGGCAUUAUGGGGACAGAGAGCAGGGGGCAGACAGCACCCCUGGAGUCCUCCCCGCAGAUCGUGGGGAACGUCAGGUCUCUCUGAGGUCAGGUCUGAGGCCAGUAUCCUCCAGCAACAGAGGAUUGAGCAUCA
B11: chr1:113590523:113590624:+|CDS|ENSG00000081026|unk|FALSE|unique (ssRNA)
RNA: GGGAGUUCUACAGUCCGACGAUCUCAUCUGACUGGAUGAAGACUGUUCCAAGUUACAACCAAACAAAUAGCUCCAUGGACUUUAGAAAUUAUAUGAUGAGAGAUGAGACUCUGGAACCACUGCCCAAAAACUGGGAAAUGGCCCAACAGAGGAUUGAGCAUCA
B12: chr4:127885990:127886091:+|CDS|ENSG00000142731|msi1|FALSE|unique (ssRNA)
RNA: GGGAGUUCUACAGUCCGACGAUCAUUACUUAUCGGGAGACCACCCUUCGACACUGACACAGUCAAGAACACAUUAAAUAAAGUAGUAUUGGCAGAUUAUGAAAUGCCAUCUUUUUUGUCAAUAGAGGCCAAGGACCUUAUUCACAACAGAGGAUUGAGCAUCA
B13: chr8:23842656:23842757:-|3pUTR|ENSG00000159167|msi1|total|mutant (ssRNA)
RNA: GGGAGUUCUACAGUCCGACGAUCCCCCAAACUUAUGGACACUGCCUCCGCCUCUUGGAAAUCAGGCCGACCAUAUUCUAAGUCCGACUCUUCCCCUCCCUCCCACACUUCCCACCCCCAGGCAAGGCUGACUUCUCUGAAUCACAACAGAGGAUUGAGCAUCA
B14: ENSG00000070961:be:win_3851|3pUTR|ENSG00000070961|bound_else_gene|NA|bound_elsewhere_windowed (ssRNA)
RNA: GGGAGUUCUACAGUCCGACGAUCUUUUUGGGGGGUGGGAGAAAUGAACUGACAGAUAAACAGUAACUCAGCGUAAGUGACCUGUGGAUCAUCAGUAGUACCCAAGCAUGGUCCUGAACAGUGUAUUAGCAGAGCUUUAGUUUACAACAGAGGAUUGAGCAUCA
B15: chr19:34227675:34227687:+|3pUTR|ENSG00000257103|msi1_unk|FALSE|overlapping (ssRNA)
RNA: GGGAGUUCUACAGUCCGACGAUCUUAAAACAUGAGCAUUAAAUAUAUUUGGAAUAGCAGAAGGUUAAGUAAUUUCUUAUGUAUAGUUAAACUAAAGCAGUACUUCAGUGGGACUUAACAAGUAUUUUUUCAUCACUGAAAGGUCAACAGAGGAUUGAGCAUCA
B16: chr19:51415897:51416167:-|CDS|ENSG00000142512|control|control|control (ssRNA)
RNA: GGGAGUUCUACAGUCCGACGAUCGCCACACUGAGCUGGGUCCUGCAGAACAGAGUCCUCUCCUCGUCCCAUCCCUGGGGCCCUAGACCCCUGGGGCUGGAGCUGCCCGGGGUGAAGGCUGGGGAUUCAGGGCGCUACACCUGCCAACAGAGGAUUGAGCAUCA
B17: chr1:180199467:180199568:+|3pUTR|ENSG00000116260|msi1|FALSE|unique (ssRNA)
RNA: GGGAGUUCUACAGUCCGACGAUCCACAGGAACAAUUUCCUCAAGGAGACAGUGGCAUGGAGCUUUGAAAGACGAGUAGGUGUUAGCAAGGAAAUAAGGAGGAACGGGGGUUACGGGCAGAGGAGAAAGCACAUGCCAAGUCAGCAACAGAGGAUUGAGCAUCA
B18: chr15:55376998:55377117:-|CDS|ENSG00000260916|unk|total|mutant (ssRNA)
RNA: GGGAGUUCUACAGUCCGACGAUCUAUCUAUAUUGGAACUGCCAGUGAUGAUUCUGAUAUUGUUACCCUUGAGCCACCUAAGUCCGAAGAAAUUGGAAAUCAAGAAGUUGUCAUUGUUGAAGAAGCACAGAGUUCAGAAGACUUCAACAGAGGAUUGAGCAUCA
B19: chr15:63774837:63774950:-|CDS|ENSG00000103657|unk|FALSE|unique (ssRNA)
RNA: GGGAGUUCUACAGUCCGACGAUCGUAACAACAUUUCUUAAAGGAGUCACUAUUCCUAAUUCUGGGGCAGACACUUUAGGUCGUAGAUUAGCUUCUGAGUUGCUGCUUGGUUUGGCAGCUCAACGAGGCUCAUUGCGAUAUCUUCAACAGAGGAUUGAGCAUCA
B20: chr12:68660398:68660499:+|3pUTR|ENSG00000127314|msi1|total|mutant (ssRNA)
RNA: GGGAGUUCUACAGUCCGACGAUCUUGAGGUGGCCAAAUGUAAACUAAAAGCCUUAAUUAAAGUGGUGCAAUUUUGUAUAACUCCGCAUCAGCCGUUCAAUAAAUUUGGAUUGCCAUGCAAGGGCUUGCAUUAUAAUUACUUGCCAACAGAGGAUUGAGCAUCA
B21: chr5:103029089:103029184:+|3pUTR|ENSG00000145730|msi1_unk|FALSE|overlapping (ssRNA)
RNA: GGGAGUUCUACAGUCCGACGAUCAACCAAGCUUUGAUUUAGAUUGAGUAAGAUUUACCCAGAAUGUCAGAUUCCUUUCCCUUUAGCACGUUUAAAGUUCUGUGUAUUUAAUUGUAAACUGUACUAGUCUGUGUGGGACUGUACCAACAGAGGAUUGAGCAUCA
B22: chr2:32415436:32415554:+|CDS|ENSG00000115760|unk|FALSE|unique (ssRNA)
RNA: GGGAGUUCUACAGUCCGACGAUCUGGGACUUUGGUUCAGUGCUUGAGGCUGCCAAAGUUUGCAGAGGAGGAGAAUCUUUGUAUAGACUCAAUAACUCCUUGUGCUGACGGAAUUCAUUUGUUGGUAGGACUGCGGACAUGCCCCAACAGAGGAUUGAGCAUCA

The results in this text go back to paper PMC12136788.

The full ranking holds about 5,800 sequences; the median of “enrichment r” is about 0.68, and the highest 2% start at about 11. These entries were drawn from the full list.

This assay deals with T1, UNK ZnF1-6 (called full-length). In words: nsRBNS (natural sequence RNA bind-n-seq); RBNS binding buffer (assumed for nsRBNS): 25 mM Tris pH 7.5, 150 mM KCl, 3 mM MgCl2, 0.01% Triton X-100, 500 ug/ml BSA, 20 U/ml SUPERase-In, 4 C; UNK is unkempt and MSI1 is Musashi-1; names of the RNAs are library labels; protein concentration not given here; high values mean tight binding.
The molecule B1 had a binding signal of 0.671 enrichment R. Turning to B2, the binding signal turned out to be 0.595 enrichment R.

As for B3, the binding signal is 0.271 enrichment R. Regarding B4, the binding signal is 1.08 enrichment R.

For the molecule B5, the binding signal worked out at 0.484 enrichment R.

B6 returned a binding signal of 0.508 enrichment R. As for B7, the binding signal stood at 0.751 enrichment R. B8 displayed a binding signal of 0.98 enrichment R.

On to B9, for which the binding signal came to 0.594 enrichment R.

Take B10: the binding signal stood at 0.72 enrichment R.

B11 showed a binding signal of 1.15 enrichment R. Next, B12: 1.26 enrichment R; B13: 1.07 enrichment R. Then B14, with 1.18 enrichment R; and B15, with 1.37 enrichment R. For B16, the binding signal was found to be 0.641 enrichment R.

In turn, B17 yielded a binding signal of 1.51 enrichment R. Molecule B18 showed a binding signal of 0.258 enrichment R. On to B19, for which the binding signal was 0.542 enrichment R. Then B20, with 0.352 enrichment R. In turn, B21 had a binding signal of 1.16 enrichment R. Then B22, with 0.624 enrichment R.
